The results in this text go back to PubChem BioAssay AID2284369 (EPA ToxCast).

Structures are written as SMILES. Records with an inconclusive call do not appear. Calls of active or inactive are those of the source. Rule for the calls: active = hit-call score of the fitted dose curve at least 0.9, where 1 is the maximum; inconclusive = response in the unintended direction; inactive = score below 0.9.

The test system of this test is frog Estrogen Receptor (ER1), gene 398734. Briefly: ATG_frER1_EcoTox2: Attagene TRANS-FACTORIAL EcoTox-2 HepG2 Assay for frog Estrogen Receptor (ER1). The method, then: ATG_EcoTox2 is a cell-based, multiplexed assay created by modifying the existing Attagene TRANS-FACTORIAL system to include a panel of nuclear receptors from some or all the following species: human (Homo sapiens), african clawed frog (Xenopus laevis), rainbow trout (Oncorhynchus mykiss), japanese medaka (Oryzias latipes), and zebrafish (Danio rerio). The ECOTOX2-FACTORIAL format uses HepG2, a human liver cell line, with measurements taken at 24 hours after chemical dosing in a 24-well plate. ATG_frER1_EcoTox2 is one of 29 assay components calculated in the ATG_EcoTox2 assay. It is designed to make measurements of mRNA induction, a form of inducible reporter, as detected with fluorescence intensity signals by Reverse transcription polymerase chain reaction (RT-PCR) and Capillary electrophoresis technology.The assay endpoint ATG_frER1_EcoTox2 was analyzed in the positive analysis fitting direction relative to DMSO as the negative control and baseline of activity. Using a type of inducible reporter, measures of mRNA for gain-of-signal activity can be used to understand the reporter gene at the transcription factor-level as they relate to the gene ER. Furthermore, this assay endpoint can be referred to as a primary readout, because this assay has produced multiple assay endpoints where this one serves a reporter gene function. To generalize the intended target to other relatable targets, this assay endpoint is annotated to the nuclear receptor intended target family, where the subfamily is steroidal.
Human liver HepG2 cells are transiently transfected with multiple reporter transcription units (MRTUs) in 6-well plates using FuGene 6 reagent (Roche; 3 ml FuGene/1 mg DNA). The MRTU constructs are regulated by a cis-regulating element (promoter). Each RTU expresses a GAL4-UAS that regulates the transcription of a nearby target reporter gene sequence. A major difference between the CIS and TRANS system is that in CIS activities of endogenous TFs are measured, whereas the TRANS assay evaluates changes in activities of exogenous, chimeric NR-Gal4 proteins. […] At the end of 24 hour incubation, total RNA was isolated using TriZol reagent (Invitrogen). The isolated RNA is then reverse-transcribed using oligo(dT) primer and Mo-MLV reverse transcriptase (Invitrogen) with DNAse I (Ambion) treatment for 30 min. The one-tenth of the produced cDNA was amplified by PCR using Taq DNA polymerase (Invitrogen) and two reporter sequence-specific primers. The PCR products were fluorescently labeled by primer extension with 6-arboxyfluorescein (6-FAM) 5'-labeled reporter sequence-specific primer (2 min at 95 C, 20 s at 68 C and 10 min at 72 C) and these products were digested with 5U of HpaI (New England Biolabs) for 2h at 37 C. The fragments were purified using Qiaquick PCR columns (Qiagen), analyzed on an ABI 3130xL genetic analyzer (Applied Biosystems) with peak positions identified by using a set of X-rhodamine (ROX)-labeled MapMarker1000 molecular weight standards (BioVentures). The raw capillary electrophoresis data was processed using Attagraph software (Attagene).
In the case of `C[C@]12C=CC(=O)C=C1CC[C@@H]1[C@@H]2C(=O)C[C@@]2(C)[C@H]1CC[C@]2(O)C(=O)CO`, the AC50 (usually the concentration giving half of the maximal activity seen) is 50 µM (active).
For `CC(C)OC(=O)C(C)(C)Oc1ccc(C(=O)c2ccc(Cl)cc2)cc1`, the result was inactive.
Turning to `C[C@@H]1C[C@H]2[C@@H]3CCC4=CC(=O)C=C[C@]4(C)[C@@]3(F)[C@@H](O)C[C@]2(C)[C@@]1(O)C(=O)COP(=O)(O)O`, the call was inactive.
The same measure, in the same setting: the entry for `Cc1cccc(Nc2cc(Cl)nc(SCC(=O)O)n2)c1C` is “inactive”; for `CC(c1cc2ccccc2s1)N(O)C(N)=O` (stereo not given) it is “inactive”; for `CN(CCOc1ccc(CC2SC(=O)NC2=O)cc1)c1ccccn1` (stereo not given) it is “inactive”.
Still for that read-out and setting: the entry for `CC(C)(Oc1ccc(CCNC(=O)c2ccc(Cl)cc2)cc1)C(=O)O` is “inactive”; for `Cc1ccc(C)c(OCCCC(C)(C)C(=O)O)c1` it is “inactive”; for `Cc1c(C)c2c(c(C)c1O)CCC(C)(COc1ccc(CC3SC(=O)NC3=O)cc1)O2` (stereo not given) it is “inactive”.
In the case of `C=C(c1ccc(C(=O)O)cc1)c1cc2c(cc1C)C(C)(C)CCC2(C)C`, the molecule was classed as inactive.
